Experimental findings from PubChem BioAssay (NCATS) are described below.

For assay [1], the target named is Glucocorticoid receptor (Homo sapiens) (UniProt P04150). The assay can be described thus: GR-GFP Redistribution (AID 450;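 active means compounds whose dose series gives a full or clear partial fitted curve of increased nuclear translocation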; further: potency means the concentration at half of the fitted maximal effect). The settings on record: U2OS GR-GFP nuclear translocation, laser cytometry, 2 h.
Assay [2] has the same target. The assay can be described thus: GR-EFC Redistribution (AID 451; calls by dose curve; further: potency means the concentration at half of the fitted maximal effect). The settings on record: CHO-K1 GR-EFC translocation, beta-gal luminescence, 2 h. In a few lines:
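CHO-K1 cells expressing nuclear EA and GR-ED fragments of b-gal; compounds titrated up to 46 uM final, 2 h at 37 C. GR nuclear translocation read as complemented b-gal luminescence after 1 h RT detection.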

The target in assay [3] is 3',5'-cyclic-AMP phosphodiesterase 4B (Homo sapiens) (UniProt Q07343). The experiment in a line: qHTS Assay for Inhibitors of PDE-IV (AID 607; active means well fitted activation curve with a large enough effect in the main read-out, with a control signal flat, not every such curve was filed as active; further: % of control where 0% means no effect). The settings on record: HEK293 ACTOne CNG channel cells, membrane potential fluorescence; series mostly up to 22.9 µM. The procedure, abridged: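 The readout is membrane depolarisation from a cAMP-sensing CNG channel, detected with a potential dye at ex 535/em 590. Cells were HEK293-derived (endogenous PDE-IV) at 1000 cells/well, titrated up to 22.9 uM final.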
In general terms: In qHTS, concentration-response curves come from the screen itself.

In assay [4] the target is Ubiquitin carboxyl-terminal hydrolase 1 (Homo sapiens) (UniProt O94782). The assay can be described thus: Inhibitors of USP1/UAF1: Pilot qHTS (AID 504865).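 Further: rhodamine fluorescence freed from ubiquitin-rhodamine substrate followed over time; top concentration of the series differs between compounds; on the % scale 0 is the no-effect control and ±100 the full control effect; nearly all actives have a fitted effect of over 35% in size.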 The settings on record: purified USP1/UAF1, Ub-rhodamine cleavage fluorescence; series mostly up to 114 µM. In a few lines:
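Deubiquitinase activity followed as kinetic rhodamine fluorescence release from 150 nM Ub-Rho. 1 nM USP1/UAF1 with compound, after 15 min room-temperature preincubation, in HEPES pH 7.8 buffer containing TCEP, EDTA, BSA and Tween-20.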

Assay [5] has as its target DNA dC->dU-editing enzyme APOBEC-3G (Homo sapiens) (UniProt Q9HC16). The experiment in a line: qHTS for inhibitors of Vif-A3G interactions: Validation (AID 588379). Further: 0% is about no effect. The settings on record: Vif-A3G protein interaction assay; series mostly up to 46.1 µM. The procedure, abridged: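 HeLa cells stably expressing Vif and A3G-eYFP, 700 cells/well, incubated overnight at 37 deg C, then exposed to compound overnight at 37 deg C. Inhibition of Vif-mediated degradation read as increased yellow fluorescence (Ex 488/Em 500-530) by laser-scanning cytometry.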

For assay [6], the system named is Zika virus NS2B-NS3 protease. The assay can be described thus: Primary screen GU AMC qHTS for Zika virus inhibitors (AID 1347154). Further: nearly all actives have a fitted effect of over 70% in size. Further: potency means the concentration at half of the fitted maximal effect.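 On activity change, negative = inhibition: 0% = no-inhibitor control and -100% = no-enzyme control.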 The settings on record: Zika NS2B-NS3 unlinked protease, AMC fluorogenic substrate; series mostly up to 54.1 µM. In a few lines:
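Unlinked Zika NS2B hydrophilic domain–NS3 protease complex at 25 nM in 10 mM Tris-HCl pH 8.0, 0.01% Tween 20, with an AMC peptide substrate. Fluorescence change (340/450 nm) over 15 min at room temperature, normalized to controls, fitted to 4-parameter Hill.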

The target of assay [7] is Cytochrome P450 1A2 (Homo sapiens) (UniProt P05177). The experiment in a line: p450-cyp1a2 (AID 410; calls by dose curve; further: potency means the concentration at half of the fitted maximal effect;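 on activity change, negative = inhibition: -100% = full effect of reference inhibitor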). The settings on record: recombinant CYP1A2, luciferin-ME demethylation, luminescence; series mostly up to 57 µM. In a few lines: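 Human CYP1A2 (20nM) demethylated Luciferin-ME at its Km (100uM) in 100mM KPO4. After 10 min compound preincubation, NADPH regeneration ran the reaction 60 min at room temperature. Luciferin was read by luminescence, normalized to 57 uM furafylline.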

For assay [8], the target named is Mitogen-activated protein kinase 10 (Mus musculus) (UniProt Q61831). The experiment in a line: JNK3 AlphaScreen Assay (AID 530; active means well fitted curve in either direction with a large enough effect, not every such curve was filed as active;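 further: kinase came from lysate of stimulated human HepG2 cells; signal reports phosphorylation of biotinylated GST-cJun 1-79 at Ser73 with 10 µM ATP; on the % scale 0 is the no-effect control and ±100 the full control effect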). The settings on record: JNK3 lysate, c-Jun phosphorylation; series mostly up to 57.1 µM. The procedure, abridged: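 qHTS format: compounds tested as titrations against IL-1beta/TNF-alpha-activated HepG2 lysate JNK3 with biotin-GST-cJun substrate and 10 uM ATP at room temperature. Loss of anti-phospho-cJun AlphaScreen signal indicates inhibition.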
(In general: Bead proximity is the source of the signal in Alpha formats.)

Assay [9] in a line: qHTS Assay for Lipid Storage Modulators (AID 1519; calls by dose curve; on activity change, negative = inhibition: on the % scale 0 is the no-effect control and ±100 the full control effect). The settings on record: Drosophila S3 cells, BODIPY lipid droplet/cell ratio, laser cytometry, cells loaded with oleic acid; for activity change, negative = inhibition: at 57.5 µM (top of the series). In a few lines:
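Cells seeded at 5,000 per well were treated with compounds over a concentration series and loaded with oleic acid (400 uM, as added). Lipid droplet fluorescence (488 nm excitation, 500-530 nm channel) was read by laser-scanning cytometry and normalized to 20 uM Triacsin C.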

Setting [10] is: measured here: cell count channel max response.
Setting [11] is: measured here: lipid channel max response.

“And” between values parts separate entries of the source, which are not always exact repeats. Equal entries are not always repeated. Inconclusive results are not listed. The source made the active and inactive calls. Unless noted, the call rests on the fitted dose curve; in most records, active means well fitted inhibition curve with a large enough effect; inconclusive means small, poorly fitted or top-dose-only effect; inactive means flat fitted curve, though single readings scatter. Where only a bound is given, the exact number is not on record here.

Sequence of Cytochrome P450 1A2 (Homo sapiens) (P05177 whole entry, looked up): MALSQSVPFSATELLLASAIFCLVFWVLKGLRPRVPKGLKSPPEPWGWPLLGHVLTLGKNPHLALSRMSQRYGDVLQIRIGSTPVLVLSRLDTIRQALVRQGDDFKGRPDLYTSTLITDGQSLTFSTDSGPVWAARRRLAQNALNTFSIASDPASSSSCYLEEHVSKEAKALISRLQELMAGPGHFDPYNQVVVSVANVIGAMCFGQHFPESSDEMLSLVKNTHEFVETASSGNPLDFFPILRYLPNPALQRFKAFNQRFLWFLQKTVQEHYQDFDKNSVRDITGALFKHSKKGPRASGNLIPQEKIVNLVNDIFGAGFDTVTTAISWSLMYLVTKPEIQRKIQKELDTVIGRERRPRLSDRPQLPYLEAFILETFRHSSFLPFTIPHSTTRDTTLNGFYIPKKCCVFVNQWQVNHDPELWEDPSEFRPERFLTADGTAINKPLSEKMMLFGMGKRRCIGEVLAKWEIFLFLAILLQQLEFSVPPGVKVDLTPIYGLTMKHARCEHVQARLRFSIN
Sequence of Glucocorticoid receptor (Homo sapiens) (P04150 whole entry, looked up): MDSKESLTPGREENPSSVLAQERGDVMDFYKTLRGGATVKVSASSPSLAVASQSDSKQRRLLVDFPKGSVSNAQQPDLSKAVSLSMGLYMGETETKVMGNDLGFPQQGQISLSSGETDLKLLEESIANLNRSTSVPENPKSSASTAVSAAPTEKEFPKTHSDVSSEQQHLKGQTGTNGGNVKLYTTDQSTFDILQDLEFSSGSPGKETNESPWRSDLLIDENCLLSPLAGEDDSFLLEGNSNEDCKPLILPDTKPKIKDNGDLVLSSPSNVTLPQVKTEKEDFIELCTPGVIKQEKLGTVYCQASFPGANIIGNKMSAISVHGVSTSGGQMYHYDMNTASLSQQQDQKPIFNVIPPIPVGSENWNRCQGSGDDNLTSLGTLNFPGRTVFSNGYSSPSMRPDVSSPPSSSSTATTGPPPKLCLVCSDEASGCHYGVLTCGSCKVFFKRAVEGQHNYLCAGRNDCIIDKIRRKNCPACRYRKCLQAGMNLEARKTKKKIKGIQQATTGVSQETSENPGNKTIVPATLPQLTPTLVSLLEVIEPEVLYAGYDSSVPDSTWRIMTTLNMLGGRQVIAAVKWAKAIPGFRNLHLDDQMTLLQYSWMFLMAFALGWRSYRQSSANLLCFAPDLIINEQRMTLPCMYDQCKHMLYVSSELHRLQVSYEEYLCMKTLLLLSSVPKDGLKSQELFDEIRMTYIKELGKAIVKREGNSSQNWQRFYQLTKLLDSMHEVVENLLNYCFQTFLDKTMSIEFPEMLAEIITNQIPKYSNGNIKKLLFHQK
Sequence of 3',5'-cyclic-AMP phosphodiesterase 4B (Homo sapiens) (Q07343 whole entry, looked up): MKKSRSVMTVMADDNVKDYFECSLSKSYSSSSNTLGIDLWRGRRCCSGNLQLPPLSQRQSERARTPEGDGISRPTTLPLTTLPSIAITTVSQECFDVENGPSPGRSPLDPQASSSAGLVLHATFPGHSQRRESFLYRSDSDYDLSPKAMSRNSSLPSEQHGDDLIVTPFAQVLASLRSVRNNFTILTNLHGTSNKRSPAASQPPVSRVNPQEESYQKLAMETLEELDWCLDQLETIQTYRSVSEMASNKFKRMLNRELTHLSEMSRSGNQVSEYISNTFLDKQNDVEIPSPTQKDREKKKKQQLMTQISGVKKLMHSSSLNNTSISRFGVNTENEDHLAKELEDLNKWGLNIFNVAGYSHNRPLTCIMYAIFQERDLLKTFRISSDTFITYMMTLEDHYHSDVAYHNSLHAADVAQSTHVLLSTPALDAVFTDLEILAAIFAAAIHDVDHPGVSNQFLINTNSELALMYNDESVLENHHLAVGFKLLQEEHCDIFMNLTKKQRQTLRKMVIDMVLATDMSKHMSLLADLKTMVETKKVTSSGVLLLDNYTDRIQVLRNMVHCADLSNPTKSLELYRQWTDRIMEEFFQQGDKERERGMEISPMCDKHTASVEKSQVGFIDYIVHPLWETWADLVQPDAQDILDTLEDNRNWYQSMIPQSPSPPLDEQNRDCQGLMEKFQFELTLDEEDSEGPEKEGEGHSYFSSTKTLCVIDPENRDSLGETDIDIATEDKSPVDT
Sequence of Ubiquitin carboxyl-terminal hydrolase 1 (Homo sapiens) (O94782 whole entry, looked up): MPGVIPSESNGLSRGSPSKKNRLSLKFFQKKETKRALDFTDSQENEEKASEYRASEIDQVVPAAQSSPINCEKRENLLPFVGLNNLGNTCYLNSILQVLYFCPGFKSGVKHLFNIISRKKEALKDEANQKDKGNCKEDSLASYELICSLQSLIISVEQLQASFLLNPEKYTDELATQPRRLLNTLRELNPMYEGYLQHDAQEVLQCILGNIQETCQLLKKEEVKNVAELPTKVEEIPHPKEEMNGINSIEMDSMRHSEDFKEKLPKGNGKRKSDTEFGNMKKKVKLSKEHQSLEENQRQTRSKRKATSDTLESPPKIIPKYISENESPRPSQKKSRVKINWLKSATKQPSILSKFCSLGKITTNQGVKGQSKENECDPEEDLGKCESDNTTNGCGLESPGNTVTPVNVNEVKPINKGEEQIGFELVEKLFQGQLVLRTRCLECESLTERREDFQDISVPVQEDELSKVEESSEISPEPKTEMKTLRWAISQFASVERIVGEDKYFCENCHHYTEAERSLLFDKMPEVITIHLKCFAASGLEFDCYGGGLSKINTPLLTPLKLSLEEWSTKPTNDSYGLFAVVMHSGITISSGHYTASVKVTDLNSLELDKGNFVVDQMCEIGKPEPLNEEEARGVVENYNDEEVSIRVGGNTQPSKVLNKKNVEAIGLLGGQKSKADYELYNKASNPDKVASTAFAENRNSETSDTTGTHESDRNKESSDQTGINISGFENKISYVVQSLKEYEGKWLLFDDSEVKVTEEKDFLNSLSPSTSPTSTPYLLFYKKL
Sequence of DNA dC->dU-editing enzyme APOBEC-3G (Homo sapiens) (Q9HC16 whole entry, looked up): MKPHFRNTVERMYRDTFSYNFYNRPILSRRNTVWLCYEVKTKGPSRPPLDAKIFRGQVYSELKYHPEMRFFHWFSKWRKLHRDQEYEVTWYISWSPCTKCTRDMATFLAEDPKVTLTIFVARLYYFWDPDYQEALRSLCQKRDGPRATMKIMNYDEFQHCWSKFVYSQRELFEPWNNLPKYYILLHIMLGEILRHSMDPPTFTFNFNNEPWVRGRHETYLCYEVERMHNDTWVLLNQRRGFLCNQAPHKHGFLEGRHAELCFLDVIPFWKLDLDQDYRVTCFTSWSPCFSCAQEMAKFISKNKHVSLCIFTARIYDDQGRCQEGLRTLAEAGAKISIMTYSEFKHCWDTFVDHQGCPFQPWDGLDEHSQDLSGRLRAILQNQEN

In the case of `CCCN[C@@H]1CCc2c(OC)cccc2[C@@H]1C`, the Potency in [1] and in [2] was > 46 µM (inactive) each time. Also, the Potency result in [3], in assay [4], in [5] and in assay [6] was “inactive” each time.

As for `CC(C)(Cc1c[nH]c2ccc(Cl)cc12)NCCOc1ccccc1OCC1CC1`, the Potency in [1] and in assay [2] was > 46 µM (inactive) in each case. Also, the Potency entry in assay [5] and in assay [6] was “inactive” each time.

For the molecule `O=C1/C(=C\c2ccccc2)C[C@@]2(O)[C@H]3Cc4ccc(O)c5c4[C@@]2(CCN3CC2CC2)[C@@H]1O5`, the figures for the Potency in [7], in assay [1] and in assay [2] were 31.6 µM (active), > 46 µM (inactive) and > 46 µM (inactive), respectively. In addition, the Potency result in assay [4], in assay [5] and in [6] was “inactive” in each case.

Consider `COC(=O)N1CCN(C(=O)Cc2ccc(Cl)c(Cl)c2)[C@H](CN2CCCC2)C1`, for which the Potency entry in assay [7], in [3], in assay [5] and in [6] was “inactive” throughout. Besides, in assay [2], the Potency was > 46 µM (inactive).

For `COc1ccc(CNC(=O)/C=C\c2ccc3[nH]cc(CCN(C)C)c3c2)cc1`, the Potency entry in assay [7], in assay [3], in assay [4], in [5] and in assay [6] was “inactive” in each case. Further, the Potency in assay [1] and in assay [2] was > 46 µM (inactive) in each case.

`NC[C@H](CP(=O)(O)O)c1ccc(Cl)cc1`: the Potency result in assay [7], in assay [3] and in [6] was “inactive” in each case. Also, the Potency in assay [1] and in [2] was > 46 µM (inactive) in each case. The outcome in assay [8] was inactive.

`CC1=C(O)C(=O)[C@H]2O[C@@H]2C1=O`: the Potency result in [7], in assay [3], in assay [4] and in assay [6] was “inactive” in each case. The Potency in assay [1] and in assay [2] was > 46 µM (inactive) throughout.

For the molecule `C(=C/c1ccccc1)/CN1CCN(CCOC(c2ccccc2)c2ccccc2)CC1`, the Potency in assay [7] is 20 µM (active); in assay [1], > 46 µM (inactive); in assay [2] it was > 46 µM (inactive). Also, the Potency entry in [5] and in assay [6] was “inactive” throughout.

Turning to `Oc1ccc2c3c1O[C@H]1c4oc5ccccc5c4C[C@]4(O)[C@H](C2)N(CC2CC2)CC[C@@]314`, the Potency entry in assay [7], in [3], in assay [5] and in assay [6] was “inactive” in each case. In addition, the Potency in [1] and in assay [2] was > 46 µM (inactive) throughout. For the same molecule, the call in assay [8] was inactive.

Take `O=C(Cc1ccc(Cl)c(Cl)c1)N1CCCC[C@H]1CN1CCCC1`: the Potency entry in assay [7], in assay [3], in assay [5] and in assay [6] was “inactive” in each case. In addition, the Potency in assay [1] and in assay [2] was > 46 µM (inactive) in each case. Moreover, the result in assay [8] was inactive.

In the case of `C[C@@H]1O[C@H](O[C@@H]2C[C@@H](O)[C@]3(CO)[C@H]4[C@H](O)C[C@]5(C)[C@@H](C6=CC(=O)OC6)CC[C@@]5(O)[C@@H]4CC[C@]3(O)C2)[C@@H](O)[C@H](O)[C@H]1O`, in assay [8], the call was inactive. In addition, the Potency result in [4], in assay [5] and in [6] was “inactive” each time.

On to `O=C1C2CCN(CC2)C1(CO)CO`, for which the Potency result in assay [7], in [3], in [5] and in [6] was “inactive” in each case. For the same molecule, the Potency in assay [1] was > 46 µM (inactive); in assay [2], > 46 µM (inactive) and > 9.22 µM (inactive). The molecule was called inactive in assay [8].

Regarding `O[C@H]1[C@H](O)[C@@H](O)CN2CC[C@H](O)[C@H]12`, the Potency result in [6] was “inactive”.

Take `C[N+]1(C)CCc2cc3c(cc2C1C1OC(=O)c2c1ccc1c2OCO1)OCO3` (stereo not given): the activity change, negative = inhibition in assay [9] was 2.12% (inactive). The max response in assay [9] (setting [10]) stood at 1.78%; in assay [9] (setting [11]), 1.49%. Also, the Potency result in [6] is “inactive”.

As for `CCCCC1(C2CCCC2)Cc2cc(OCCCC(=O)O)c(Cl)c(Cl)c2C1=O` (stereo not given), the Potency result in assay [6] was “inactive”.

In the case of `O=C1CC[C@@]2(O)[C@H]3Cc4ccc(O)c5c4C2(CCN3CC2CC2)[C@H]1O5`, the Potency entry in assay [6] was “inactive”.

As to `S=C=Nc1cccc(C2(N3CCCCC3)CCCCC2)c1`, the Potency entry in assay [7], in [3], in assay [5] and in assay [6] was “inactive” throughout. Besides, the Potency in assay [1] and in assay [2] was > 46 µM (inactive) each time. Also, in assay [8], the molecule was called inactive.

For the molecule `CCOC(=O)c1ncn2c1CN(C)C(=O)c1cc(N=[N+]=[N-])ccc1-2`, in [6], the Potency entry was “inactive”.

As to `CC[C@@H](CO)NC(=O)[C@H]1C=C2c3cccc4[nH]cc(c34)C[C@H]2N(C)C1`, the Potency in assay [1] is > 46 µM (inactive); in assay [2], > 46 µM (inactive); in assay [6], 29.9 µM (active). Also, the Potency entry in assay [3] and in assay [5] was “inactive” in each case.

With `Cc1ccc2cc3c(ccc4ccccc43)c3c2c1CC3`, in [6], the Potency entry was “inactive”.

Turning to `CCN1C[C@]2(COC(=O)c3ccccc3N3C(=O)C[C@H](C)C3=O)CC[C@H](OC)[C@@]34[C@@H]5C[C@H]6[C@H](OC)[C@H]5[C@](O)(C[C@@H]6OC)[C@@](O)([C@@H](OC)[C@@H]23)[C@@H]14`, the Potency in [2] was > 46 µM (inactive). Also, the Potency entry in assay [4], in assay [5] and in assay [6] was “inactive” each time.

As to `C[C@@H]1O[C@@H](O[C@H]2C[C@@H](O)[C@]3(CO)[C@@H]4C(CC[C@]3(O)C2)[C@@]2(O)CC[C@H](C3=CC(=O)OC3)[C@@]2(C)C[C@H]4O)[C@H](O)[C@H](O)[C@H]1O` (stereo not given in full), the Potency entry in assay [5] and in assay [6] was “inactive” each time.

For `O=C1CS[C@@H](c2ccccc2Cl)c2cc(Cl)ccc2N1`, the Potency in assay [1] and in [2] was > 46 µM (inactive) throughout. In addition, the Potency entry in [5] and in assay [6] was “inactive” in each case.

Take `CCCCC[C@H]1C(=O)O[C@H](C)[C@H](NC(=O)c2cccc(NC=O)c2O)C(=O)O[C@@H](C)[C@@H]1OC(=O)CC(C)C`: the Potency entry in assay [6] was “inactive”.

As for `CC(C)(c1ccc(OC[C@@H]2CO2)cc1)c1ccc(OC[C@H]2CO2)cc1`, the Potency in assay [2] was > 46 µM (inactive). In addition, the activity change, negative = inhibition in [9] was 4.02% (inactive). Moreover, the max response was 20.1% in assay [9] (setting [10]) and 20.3% in assay [9] (setting [11]). Besides, the Potency entry in assay [6] is “inactive”.

As for `CC[C@]1(C2=NCCN2)Cc2ccccc2O1`, the Potency entry in assay [7], in assay [3], in assay [5] and in assay [6] was “inactive” throughout. In addition, in assay [8], the molecule was called inactive. Also, in assay [9], the activity change, negative = inhibition is 2.09% (inactive). The figures for the max response in [9] (setting [10]) and in [9] (setting [11]) were 4.62% and 7.07%, respectively.

`CC(C)n1cnc2c(C(=O)N[C@H]3CN4CCC3CC4)cc(Cl)cc21`: the Potency in assay [1] and in assay [2] was > 46 µM (inactive) each time. Also, the Potency entry in assay [3], in [4] and in assay [6] was “inactive” in each case. Besides, the activity change, negative = inhibition in assay [9] was 2.71% (inactive). Besides, the max response in assay [9] (setting [10]) came out at 14.7%; in assay [9] (setting [11]), 19.1%.

In the case of `COc1ccc2[nH]cc(CCN(C)C)c2c1`, the Potency in assay [7] was 15.8 µM (active); in [1], > 46 µM (inactive) and > 20.6 µM (inactive); in assay [2], > 46 µM (inactive). Further, the call in [8] was inactive. For the same molecule, the Potency result in [3] and in [6] was “inactive” throughout.

On to `Cc1ncc(C[n+]2csc(CCO)c2C)c(=O)[nH]1`, for which the Potency result in assay [6] is “inactive”.
